From the antibiotic and cytotoxicity screens of Wong et al. (2023) come the findings set out here.

Hit rate of the full screen: of about 39,000 compounds, about 3,300 (8.5%) were called active. Shown is part of a subset that was picked to be rich in actives.

This experiment concerns HepG2. In words: cytotoxicity call (relative viability < 0.9). As to conditions: 10 µM.
Turning to `C[C@@H]1CCCCO[C@@H](CN(C)C(=O)CCCN(C)C)[C@H](C)CN([C@@H](C)CO)C(=O)c2cc(N(C)C)ccc2O1`, the cytotoxicity call was “inactive”.
`C[C@@H]1CN([C@@H](C)CO)C(=O)Cc2cc(NC(=O)Nc3cccc4ccccc34)ccc2O[C@@H]1CN(C)Cc1ccc(Cl)c(Cl)c1`: the cytotoxicity call was “active”.
On to `C[N+](C)(C)CCCCNC(=O)[C@H]1C[C@H]2C(=O)N[C@@H](Cc3ccccc3)C(=O)N2[C@H]1c1cccc(OCCO)c1`, for which the cytotoxicity call was “inactive”.
Next, `CN1CCN(C(=O)C[C@@H]2C=C[C@@H](NC(=O)c3ccc4c(c3)OCO4)[C@H](CO)O2)CC1`: “inactive”.
With `c1cn2c3c(n1)CCCc3c1cc(C3CCCCC3)ccc12` the entry was “inactive”.
Next, `COC(=O)C1=C(C)NC(C)=C(C(=O)OCCN(C)Cc2ccccc2)C1c1cccc([N+](=O)[O-])c1.Cl` (centres undefined): “inactive”; `C[C@H]1CCCCO[C@@H](CN(C)Cc2ccc3c(c2)OCO3)[C@@H](C)CN([C@@H](C)CO)C(=O)c2cc(NS(=O)(=O)c3ccccc3)ccc2O1`: “inactive”.
Take `C[C@@H]1CN([C@H](C)CO)C(=O)c2cc(NC(=O)C3CC3)ccc2O[C@H]1CN(C)Cc1ccc(Oc2ccccc2)cc1`: the cytotoxicity call was “inactive”.
With `C[C@@H]1CCCCO[C@@H](CN(C)S(=O)(=O)c2ccc(Cl)cc2)[C@H](C)CN([C@H](C)CO)C(=O)c2cc(NS(=O)(=O)c3ccc(F)cc3)ccc2O1` the entry was “inactive”; with `O=C(C[C@@H]1CC=CCCC(=O)OC[C@H](Cc2c[nH]c3ccccc23)NC1=O)N[C@@H](CO)Cc1ccccc1`, “inactive”.
Next, `C[C@@H]1CN([C@H](C)CO)C(=O)c2cc(NC(=O)CCN3CCOCC3)ccc2O[C@H]1CN(C)C(=O)Nc1ccccc1`: “inactive”.
Next, `C[C@@H]1CN([C@@H](C)CO)C(=O)c2cccc(NC(=O)C3CC3)c2O[C@H]1CN(C)Cc1ccc(Oc2ccccc2)cc1`: “inactive”; `CC(C)C[C@@H](NC(=O)[C@@H](C)N)C(=O)O`: “inactive”.
As to `O=C(C[C@H]1CC[C@@H]2[C@H](COC[C@@H](O)CN2S(=O)(=O)c2ccccc2)O1)N1CCOCC1`, the cytotoxicity call was “inactive”.
Consider `COc1ccc(CN(C)C[C@@H]2Oc3ccc(NS(=O)(=O)c4cn(C)cn4)cc3C(=O)N([C@@H](C)CO)C[C@@H]2C)cc1`, for which the cytotoxicity call is “inactive”.
With `COCC(=O)Nc1ccc2c(c1)OC[C@H](C)N(Cc1cccc(F)c1)C[C@@H](C)[C@@H](OC)CN(C)C2=O` the entry was “inactive”; with `CCOC(=O)c1ccc(N2NC(=O)/C(=C/c3ccc([N+](=O)[O-])o3)C2=O)cc1`, “inactive”.
Next, `C[C@H](CO)N1C[C@H](C)[C@H](CN(C)CC2CCCCC2)OCCCC[C@H](C)Oc2ccc(NC(=O)Nc3ccc4c(c3)OCO4)cc2C1=O`: “active”.
Next, `C[C@H]1CN([C@@H](C)CO)C(=O)c2c(c3ccccc3n2C)-c2ccccc2CO[C@@H]1CN(C)S(C)(=O)=O`: “inactive”; `C[C@@H]1CN([C@@H](C)CO)C(=O)c2cc(NC(=O)Cn3cnnn3)ccc2O[C@H]1CN(C)S(=O)(=O)c1ccc(Cl)cc1`: “inactive”; `C[C@H]1CN([C@@H](C)CO)C(=O)c2cc(NC(=O)Nc3ccc4c(c3)OCO4)ccc2O[C@H]1CN(C)Cc1ccc(Cl)c(Cl)c1`: “inactive”.
On to `COc1ccc(NC(=O)Nc2ccc3c(c2)C(=O)N([C@H](C)CO)C[C@@H](C)[C@@H](CN(C)Cc2ccc(C(F)(F)F)cc2)OCCCC[C@@H](C)O3)cc1`, for which the cytotoxicity call is “active”.
Next, `Cc1noc(C)c1NC(=O)N(C)C[C@@H]1Oc2ccc(NS(=O)(=O)c3c(C)noc3C)cc2C(=O)N([C@@H](C)CO)C[C@H]1C`: “inactive”; `COc1ccc(NC(=O)Nc2ccc3c(c2)C(=O)N([C@H](C)CO)C[C@H](C)[C@H](CN(C)Cc2ccc4c(c2)OCO4)OCCCC[C@@H](C)O3)cc1`: “inactive”.
With `C[C@@H]1CN([C@H](C)CO)C(=O)c2cc(NC(=O)Cc3cn(C)c4ccccc34)ccc2O[C@@H]1CN(C)Cc1ccc(Oc2ccccc2)cc1` the entry was “inactive”; with `CC(C)=CCC[C@](C)(O[C@@H]1O[C@H](CO[C@@H]2OC[C@@H](O)[C@H](O)[C@H]2O)[C@@H](O)[C@H](O)[C@H]1O)[C@H]1CC[C@]2(C)[C@@H]1[C@H](O)C[C@@H]1[C@@]3(C)CC[C@H](O[C@@H]4O[C@H](CO)[C@@H](O)[C@H](O)[C@H]4O)C(C)(C)[C@@H]3CC[C@]12C`, “inactive”; with `CN(C)CC(=O)N[C@@H]1CC[C@@H](CC(=O)O)O[C@H]1CO`, “inactive”.
Next, `C=C[C@](C)(O)CCC[C@H](C)CCC[C@H](C)CCCC(C)C`: “inactive”; `COC1=C2C[C@@H](C)C[C@H](OC)[C@H](O)[C@@H](C)/C=C(\C)[C@H](OC(N)=O)[C@@H](OC)/C=C\C=C(/C)C(=O)NC(=CC1=O)C2=O`: “active”; `CC1OC(OC2C(O)CC(OC3C(O)CC(OC4CCC5(C)C(CCC6C5CC(O)C5(C)C(C7=CC(=O)OC7)CCC65O)C4)OC3C)OC2C)CC(O)C1O` (centres undefined): “active”.
In the case of `COC(=O)CCC(C)C1CCC2C3CCC4CC(O)CCC4(C)C3CC(O)C12C` (centres undefined), the cytotoxicity call is “inactive”.
Next, `CC(C)[C@@H](CC[C@@H](C)[C@H]1CC[C@H]2[C@@H]3[C@H](O)C[C@H]4C[C@@H](NCCCNCCCCNCCCN)CC[C@]4(C)[C@H]3CC[C@]12C)OS(=O)(=O)O`: “active”; `O=C(C[C@@H]1C=C[C@H](NC(=O)C2CC2)[C@@H](CO)O1)NCCCN1CCOCC1`: “inactive”.
Next, `C[C@@H]1O[C@@H](O[C@H]2[C@H](O[C@H]3[C@H](O)[C@@H](O[C@@H]4O[C@H](CO)[C@@H](O[C@@H]5O[C@H](CO)[C@H](O)[C@H]5O)[C@H](O)[C@H]4O)[C@H](O[C@H]4CC[C@]5(C)[C@H]6CC[C@]78OC[C@@]9(CCC(C)(C)C[C@@H]97)[C@H](O)C[C@@]8(C)[C@]6(C)CC[C@H]5C4(C)C)O[C@@H]3C(=O)O)O[C@H](CO)[C@H](O)[C@@H]2O)[C@H](O)[C@H](O)[C@H]1O`: “inactive”; `C[C@@H]1O[C@@H](O[C@@H]2[C@@H](O)[C@@H](O[C@@H]3O[C@@H](CO)[C@H](O)[C@H]3O)[C@H](OC(=O)[C@]34CCC(C)(C)C[C@H]3C3=CC[C@H]5[C@@]6(C)C[C@H](O)[C@H](O[C@@H]7O[C@@H](C)[C@H](O)[C@@H](O[C@@H]8OC[C@@H](O)[C@H](O)[C@H]8O[C@@H]8O[C@H](CO)[C@@H](O)[C@H](O)[C@H]8O)[C@H]7O)[C@@](C)(CO)[C@@H]6CC[C@@]5(C)[C@]3(C)C[C@H]4O)O[C@H]2C)[C@H](O)[C@H](O)[C@H]1O`: “active”.
